{"source": "PubChem BioAssay (NCATS)", "note": "Results filed as inconclusive are left out. Activity calls are given as the source filed them. The call rests on the fitted dose curve; in most records, active means well fitted curve in the direction sought with a large enough effect; inconclusive means small, poorly fitted or top-dose-only effect, or effect the other way, or another doubt; inactive means no such curve, though single readings can be large or run the other way. Peptide text beside a SMILES is read from it. * marks the point of attachment. Octanoyl = CCCCCCCC(=O)*", "data": [{"assay": "HPAF-II 24hr Apoptosis Induction qHTS against the NCATS CANVASS Library (AID 1347356); further: 0% is about no effect", "conditions": "HPAF-II caspase-3/7 Caspase-Glo luminescence; series mostly up to 46.1 µM; caspase activation: at the top concentration", "description": "Natural products and their derivatives continue to be wellsprings of nascent therapeutic potential. However, many laboratories have limited resources for biological evaluation, leaving their previously isolated or synthesized compounds largely or completely untested. To address this issue, the Canvass library of natural products was assembled (https://tripod.nih.gov/canvass), in collaboration with academic and industry researchers, for quantitative high-throughput screening (qHTS) across a diverse set of cell-based and biochemical assays. The pure (>85% purity by liquid chromatography/mass spectrometry [LC/MS]) Canvass library of 346 natural products were submitted by 45 academic laboratories and companies around the world. We collected pure natural products to circumvent deconvolution and structure elucidation due to time and resource limitations. The library was formatted into 1536-well plates and evaluated in 50 qHTS (in an 11-pnt concentration series) bioassays with broad scope of disease-relevant mechanisms. The resulting data set from 50 different assays was then systematically analyzed to identify overall trends and specific natural products with interesting biological activities. Reported herein are the results of each individual qHTS and their corresponding assay protocol. The Caspase-Glo (R) (Promega) is a homogeneous, luminescent assay that measures caspase activity. The detection substrate contains tetrapeptide sequence DEVD in an \"add-mix-measure\" format. The reagent generates a luminescent signal produced by a thermostable luciferase. The luminescence is proportional to the amount of caspase activity in the assay reaction. National Center for Advancing Translational Sciences (NCATS), Rockville, MD National Institute of Health (NIH), Bethesda, Maryland\nCancer Cell Apoptosis Assay 1. In a 1536 well, white solid bottom tissue culture plates (Corning 7494), HPAF-II cancer cells in DMEM + 10% FBS + 1% P/S media were dispensed in each well at a final concentration of 500 cells / well (5uL volume) using the Multidrop Combi (Thermo Fisher Scientific) dispenser. 2. Compounds were pin transferred (~23nL volume) via Wako Pin-tool (Wako Automation, Richmond VA) equipped with a 1536 pin head. The assay plates were treated with compounds in a concentration series with a final concentration range of 0.17 nM to 103 uM. 3. Doxorubicin was used as a control in a 16pnt titration (1mM; 1:2 dilution; 16-points; n = 2; column 3, rows 1 - 32) and was pin transferred via Wako Pin-tool equipped with a 1536 pin head. The final concentration range of doxorubicin is 0.1nM - 4uM. 4. The assay plates were incubated for 24 hours at 37 degrees C/5% CO2/95% Rh. 5. 3uL Caspase-Glo 3/7 (R) (Promega) detection reagent was then added to the assay plates (columns 2 - 48, rows 1 - 32) and incubated at room temperature, covered from light, for 15 min. 6. Luminescence signal was acquired via the ViewLux plate reader (PerkinElmer) using a clear filter, 20 second exposure and 2x binning settings.", "values": [{"molecule": "C[C@@H]1O[C@@H](Oc2c(-c3ccc(O)cc3)oc3cc(O)cc(O)c3c2=O)[C@H](O)[C@H](O)[C@H]1O", "caspase activation": "-1.91% (inactive)"}, {"molecule": "C[C@@H]1C[C@H]2C[C@]3(CCCCN3C)[C@@H]3C[C@H]2[C@H](C1)N(C)C3", "caspase activation": "5.73% (inactive)"}, {"molecule": "C=C(NC(=O)c1csc(-c2nc3c(cc2O)-c2nc(cs2)C(=O)NC(C(C)O)C(=O)N/C(=C(\\C)O)c2nc(cs2)C(=O)NC2c4nc(cs4)C(=O)NC(COC(=O)c4c5c6c(cccc6n4O)COC(=O)[C@@H](OC4C[C@](C)(O)[C@H](N(C)C)[C@H](C)O4)C2OC5)c2nc-3cs2)n1)C(N)=O", "note": "(stereo not given in full)", "caspase activation": "-1.16% (inactive)"}, {"molecule": "CCCCCC[C@H](CCCCC[C@@H](O)C(N)=O)OC(=O)[C@@H]1CC=CN1C(=O)c1ccccc1O", "caspase activation": "0.78% (inactive)"}, {"molecule": "CC1(C)[C@H](Br)CC[C@]23C[C@]4(C)C(=O)CC12C[C@H]34", "caspase activation": "-1.04% (inactive)"}, {"molecule": "C/C(=C\\[C@H](C)C(=O)CCCC1CC(=O)NC(=O)C1)[C@@H]1OC(=O)/C=C/CC/C=C/C[C@@H](O)[C@@H]1C", "caspase activation": "6.94% (inactive)"}, {"molecule": "C=C1/C=C\\C(CCC)=C\\c2csc(n2)C(C)NC(=O)C[C@@]2(CC(=O)O)CCC(=C)[C@H](C1)S2", "note": "(stereo not given in full)", "caspase activation": "-2.48% (inactive)"}, {"molecule": "O=Cc1ccc2n1C[C@@]1(C[C@H](O)[C@H](O)CO1)OC2", "caspase activation": "1.84% (inactive)"}, {"molecule": "CN1CCc2cc3c(c4c2[C@H]1[C@@H](O)c1ccccc1-4)OCO3", "caspase activation": "-3.98% (inactive)"}, {"molecule": "CC12C[C@]3(O)O[C@@H](O1)[C@]1(COC(=O)c4ccccc4)[C@@H]3CC21OC1OC(CO)C(O)C(O)C1O", "note": "(stereo not given in full)", "caspase activation": "0.588% (inactive)"}, {"molecule": "CO[C@H]1/C=C/CC[C@@H](S[C@@H]2O[C@H](CO)[C@@H](O)[C@H](O)[C@H]2O)CC(=O)O[C@@H](/C(C)=C/[C@H](C)C(=O)CCCC2CC(=O)NC(=O)C2)[C@@H](C)[C@@H]1O", "caspase activation": "10.2% (inactive)"}, {"molecule": "O=C1CC(c2cc(O)cc(O)c2)Oc2cc(O)ccc21", "note": "(stereo not given)", "caspase activation": "1.23% (inactive)"}, {"molecule": "C[C@@]12C[C@@H](C[C@H]3C(=O)O[C@@H](c4ccoc4)[C@H](OC(=O)c4ccccc4)[C@@H]31)OC2=O", "caspase activation": "-0.792% (inactive)"}, {"molecule": "CNc1ccc(Cl)cc1C(=O)OC[C@]1(C)[C@H]2CC[C@]3(C)[C@@H](C[C@@H](OC)[C@H](C)[C@H]3C3=C(O)C(=O)OC3O)[C@]2(C)CC[C@H]1O", "note": "(stereo not given in full)", "caspase activation": "3.81% (inactive)"}, {"molecule": "CC1C(=O)C23CCC1C[C@]21O[C@@H]2C(C)(C)C=CC(=O)[C@@]23COC1=O", "note": "(stereo not given in full)", "caspase activation": "3.37% (inactive)"}, {"molecule": "CC1(C)CC[C@]2(C(=O)O)CC[C@]3(C)C(=CC[C@@H]4[C@@]5(C)C[C@@H](O)[C@H](O)C(C)(C)[C@@H]5CC[C@]43C)[C@@H]2C1", "caspase activation": "2.12% (inactive)"}, {"molecule": "CO[C@@H]1[C@H](O)[C@@H](C)O[C@@H](OC[C@@H]2C(C)OC(=O)/C=C/[C@H](C)C(O[C@@H]3O[C@H](C)CC4(OC(=O)O[C@@H]4C)C3O)[C@@H](C)CC(C)C(=O)CC[C@H]3OC23)[C@@H]1OC", "note": "(stereo not given in full)", "caspase activation": "-1.63% (inactive)"}, {"molecule": "C/C=C/C=C/C1(O)C2C=C3C(=O)CC45C(=O)C(O)=C(C)C(=O)C4C1C1(C(=O)C(O)=C(C)C(=O)C351)C2C", "note": "(stereo not given)", "caspase activation": "0.852% (inactive)"}, {"molecule": "CC1(C)CCC[C@]2(C)[C@@H]1CC[C@@]13C[C@@H](CC[C@H]12)C(C)(O)C3", "note": "(stereo not given in full)", "caspase activation": "0.355% (inactive)"}, {"molecule": "CC1C(=O)C23CCC1C[C@@]21O[C@H]2C(C)(C)C=CC(=O)[C@@]23COC1=O", "note": "(stereo not given in full)", "caspase activation": "3.64% (inactive)"}, {"molecule": "Oc1ccc([C@H]2Oc3ccc(/C=C/c4cc(O)cc(O)c4)cc3C2c2cc(O)cc(O)c2)cc1", "note": "(stereo not given in full)", "caspase activation": "1.63% (inactive)"}, {"molecule": "C[C@@]12CCC[C@@](C)(C(=O)O)[C@H]1CC[C@]13C[C@H]4C[C@H](O[C@@]4(C)C1)[C@H]32", "caspase activation": "2.54% (inactive)"}, {"molecule": "C=C1C(=O)O[C@H]2[C@H]1CC/C(CO)=C\\CC[C@@]1(C)O[C@@H]21", "caspase activation": "4.67% (inactive)"}, {"molecule": "C=C[C@@]1(C)CC[C@@H]([C@H](C)C(=O)/C=C/C(C)C)O1", "caspase activation": "2.5% (inactive)"}, {"molecule": "C=C[C@]1(C)CC[C@@H]([C@H](C)C(=O)OCC)O1", "caspase activation": "2.55% [at 27.5 µM] (inactive)"}, {"molecule": "CC(O)/C=C/C1(O)C(C)(C)CC(O)CC1(C)O", "note": "(stereo not given)", "caspase activation": "0.831% (inactive)"}, {"molecule": "CCCCCCCC(=O)N[C@@H](CC(C)C)C(=O)N[C@H](C=O)CCC(=O)O", "note": "(Octanoyl-Leu-Glu-aldehyde)", "caspase activation": "-0.352% (inactive)"}, {"molecule": "COc1ccc(/C=C2\\COc3cc(O)ccc3C2=O)cc1", "caspase activation": "-8.71% (inactive)"}, {"molecule": "O=c1cc(-c2ccc(O)cc2)oc2c([C@@H]3OC(CO)[C@H](O)[C@@H](O)[C@H]3O)c(O)cc(O)c12", "note": "(stereo not given in full)", "caspase activation": "0.765% (inactive)"}, {"molecule": "COc1ccc2cc(NC(=O)C3=NO[C@H]4[C@H](O)C=C[C@@H](Cl)[C@@]4(O)C3)c(=O)oc2c1OC", "caspase activation": "-2.88% (inactive)"}, {"molecule": "CC(C)=CCC/C(C)=C/Cc1c(O)c(CC=C(C)C)c(O)c2c(=O)c3cc(O)ccc3oc12", "caspase activation": "3.74% (inactive)"}, {"molecule": "C/C1=C\\CC(=O)/C=C/C=C\\c2csc(n2)[C@@H](C)NC(=O)C[C@@](S)([C@@H](C)C(=O)O)CC1", "caspase activation": "1.85% (inactive)"}, {"molecule": "CN1C(=O)C2C(N=CN2C)N(C)C1=O", "note": "(stereo not given)", "caspase activation": "0.869% (inactive)"}, {"molecule": "CC[C@@H]1C[C@@]2(CC)OC(=O)[C@@]3(CC)OC(=O)[C@@H]1[C@@H]23", "caspase activation": "2.71% (inactive)"}, {"molecule": "O=C(O)[C@@]12COC3(O)C1CCN1CC[C@H]3[C@@H]1c1c2[nH]c2ccccc12", "caspase activation": "1.97% (inactive)"}, {"molecule": "CC(=O)O[C@H]1CC[C@@]2(C)C(CC[C@]3(C)C2CC=C2C4CC(C)(C)CC[C@]4(C)CC[C@]23C)C1(C)C", "note": "(stereo not given in full)", "caspase activation": "-3.05% (inactive)"}, {"molecule": "C=C1[C@H]2CC[C@@]3(C=CC(=O)[C@@](C)(CCC(=O)Nc4c(O)ccc(C(=O)O)c4O)C3C2)[C@H]1O", "note": "(stereo not given in full)", "caspase activation": "-1.39% (inactive)"}, {"molecule": "O=C1c2c(O)cc(O)cc2O[C@@H](c2ccc(O)cc2)[C@@H]1c1c(O)cc(O)c2c(=O)cc(-c3ccc(O)c(O)c3)oc12", "caspase activation": "2.34% (inactive)"}, {"molecule": "CC(=O)NC[C@@H]1O[C@H](CC/C=C(C)/C(C)=C/C=O)[C@H](C)C[C@H]1O", "caspase activation": "2.94% (inactive)"}, {"molecule": "CCCCCCCCC[C@@H]1C[C@@H]2CC[C@H]3[C@@H](C(=O)OCCCCN=C(N)N)[C@@H](C)N=C(N1)N23", "caspase activation": "-2.91% [at 27.5 µM] (inactive)"}]}]}
